OPRM1-OPRD1 inv: inverse agonists of human mu-delta opioid receptor heterodimerization; P35372+P41143; cell-based MOR-DOR heterodimer luminescence, inverse agonism; inhibition, % at 9.3 µM; actives 0.21% (n = 340,000); in the data active = inhibition above about 22%, passing the limit was not always enough;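 also: 0% = cells with DMSO and 100% = wells without cells with DMSO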
Target sequence (P35372 whole entry, looked up): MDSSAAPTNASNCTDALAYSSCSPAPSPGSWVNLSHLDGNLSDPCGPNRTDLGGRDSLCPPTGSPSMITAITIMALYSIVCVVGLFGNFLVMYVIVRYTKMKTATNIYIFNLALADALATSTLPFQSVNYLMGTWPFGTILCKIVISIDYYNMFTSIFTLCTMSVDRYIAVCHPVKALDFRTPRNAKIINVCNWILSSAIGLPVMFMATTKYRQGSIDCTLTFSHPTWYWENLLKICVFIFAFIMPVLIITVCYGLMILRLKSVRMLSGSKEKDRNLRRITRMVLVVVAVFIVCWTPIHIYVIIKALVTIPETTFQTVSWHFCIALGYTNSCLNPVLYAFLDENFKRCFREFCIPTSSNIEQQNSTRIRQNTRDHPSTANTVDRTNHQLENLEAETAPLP
Target sequence (P41143 whole entry, looked up): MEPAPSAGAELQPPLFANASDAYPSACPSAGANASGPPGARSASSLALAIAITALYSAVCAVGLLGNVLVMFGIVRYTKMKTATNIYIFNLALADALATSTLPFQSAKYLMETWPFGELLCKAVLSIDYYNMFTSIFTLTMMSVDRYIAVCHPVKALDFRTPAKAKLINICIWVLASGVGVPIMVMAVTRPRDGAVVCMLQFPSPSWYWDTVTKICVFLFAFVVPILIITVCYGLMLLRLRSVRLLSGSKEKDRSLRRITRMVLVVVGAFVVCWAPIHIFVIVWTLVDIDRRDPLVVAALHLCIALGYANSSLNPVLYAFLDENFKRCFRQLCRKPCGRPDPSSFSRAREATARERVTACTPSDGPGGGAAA
MOR-DOR ag-1: agonists of human mu-delta opioid receptor heterodimerization; AID 504326; cells, OPRM1-OPRD1 heterodimerization, luminescence; P35372+P41143; activation, % at 9.3 µM; actives 0.3% (n = 340,000);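 also: 0% = vehicle-treated cells and 100% = reference agonist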
HTR5A ag ctr: counter-screen for OPRM1-OPRD1 agonists: human HTR5A agonism; P47898; HTR5A agonist assay, luminescence, cell-based; activation, % at 9.3 µM; actives 0.61% (n = 340,000); AID 504692; in the data active = activation mostly above about 9.5%, no sharp cut-off; inactive = mostly below about 7.6%;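 also: 0% = cells with vehicle only and 100% = reference agonist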
HTR5A inv ctr: HTR5A inverse agonism, opioid heterodimer counter-screen; actives 0.083% (n = 340,000); HTR5A cell line, luminescence; inhibition, % at 9.3 µM; in the data active = inhibition mostly above about 23%, no sharp cut-off; inactive = mostly below about 18%;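 also: 0% = cells with DMSO and 100% = no-cell wells with DMSO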
MOR-DOR ag-2: counter-screen for HTR5A agonists: OPRM1-OPRD1 heterodimerization agonism; U2OS counter-screen cells, complementation luminescence, 3 h; activation, % at 9.3 µM; actives 13% (n = 800); shares compounds with HTR5A ag ctr; AID 504913
HTR5A ag conf: confirmation of human HTR5A agonists. AID 504915. actives 17% (n = 800). HTR5A agonist cell assay, luminescence. shares compounds with HTR5A ag ctr. activation, % at 9.3 µM; in the data active = activation above about 17%;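 also: 0% = cells with vehicle only and 100% = full reference agonist response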
The depositor's hits bear a star; · = no result given. Shown are actives, neighbours in structure and some others; about 1.1% of the full set was active somewhere. Rule as the data show it, unless noted: active = activation above about 18%; inactive = the rest.

SMILES | OPRM1-OPRD1 inv | MOR-DOR ag-1 | HTR5A ag ctr | HTR5A inv ctr | MOR-DOR ag-2 | HTR5A ag conf
COc1ccc(NC(=S)N2CCCN(Cc3cccc(Cl)c3)C2)cc1 | 5 | -1 | 48* | 7 | 167* | -2
COc1ccc(S(=O)(=O)N(C)C)cc1NC(=O)Cc1ccc(S(=O)(=O)N2CCOCC2)s1 | -39 | 6 | 3 | -21 | · | ·
CN1CCN(S(=O)(=O)c2ccc(NC(=O)Nc3cccc(Cl)c3)cc2)CC1 | -33 | 6 | 17* | -89 | 8 | 7
Cc1nn(-c2ccccc2)c(Cl)c1C(=O)NCC(C)C | 16 | -3 | -5 | 10 | · | ·
COc1ccc(C(=O)Nc2ncccc2C)cc1S(=O)(=O)N1CCOCC1 | 11 | -2 | 1 | -4 | · | ·
C=C(CN(C)C)C(=O)c1cc(OC)c(OC)cc1OC | 4 | -1 | -5 | 19 | · | ·
COc1ccc(C2(C)NC(=O)N(CC(=O)c3cc(C)n(C4CC4)c3C)C2=O)cc1OC (configuration not stated) | 5 | -1 | -5 | 12 | · | ·
O=C1NC(=S)NC1(c1ccccc1)c1ccccc1 | 15 | -3 | -2 | 8 | · | ·
O=C(NCc1nnc(SCC(=O)N2CCN(c3ccccc3)CC2)o1)c1ccccc1 | 10 | -2 | 4 | 3 | · | ·
O=C(c1ccc(Cn2c(=S)[nH]c3ccccc3c2=O)cc1)N1CCN(c2ccccn2)CC1 | -15 | 3 | 16* | -43 | 0 | -3
CCC(C)(C)C1CCC(NC(=O)N2CCN(c3ccccc3O)CC2)CC1 (configuration not stated) | -30 | 4 | 15* | -15 | 6 | 0
CSc1nnc(C2CCN(CC(=O)Nc3ccccc3N3CCOCC3)CC2)n1C | -2 | 0 | -3 | 8 | · | ·
CC[C@@]12C(=O)N(c3cccc(F)c3)C(=O)N1[C@H](c1ccc(Cl)cc1)[C@@H]1C(=O)N(C3CCCCC3)C(=O)[C@@H]12 | -47 | 8 | 15* | -10 | 19* | 11
C/C(=N\NC(=O)Cc1ccccc1)c1ccc(Br)s1 | -24 | 5 | -1 | 3 | · | ·
O=C(NCCc1c[nH]c2ccccc12)C1CCN(c2nnc(N3CCCC3=O)s2)CC1 | 8 | -2 | 42* | -118 | 2 | 47*
CCCCCNC(=O)CSC1=N/C(=C\c2ccc(Cl)c(Cl)c2)C(=O)N1CC | 12 | -2 | -2 | 4 | · | ·
COC(=O)CCC[C@H]1CC2(C[C@H](CCCO[Si](C)(C)C(C)(C)C)N1C(=O)OC(C)(C)C)OCCO2 | 5 | -1 | 16* | -40 | 119* | 2
COc1ccc(C(=O)Cc2ccc(OC)c(OC)c2)c(OC)c1 | -17 | 3 | 19* | -44 | 4 | 5
Cc1ccc(S(=O)(=O)N2C(=O)[C@@H]3Cc4ccccc4CN3C2=O)cc1 | 16 | -3 | 3 | -11 | · | ·
CCOC(=O)c1cc(C#N)c(N2CCN(C(=O)c3cccc(C(F)(F)F)c3)CC2)nc1C(F)(F)F | -4 | 1 | -1 | 4 | · | ·
COc1ccc(S(=O)(=O)N2CCCCC2)cc1NC(=O)CSc1ncccn1 | 18 | -5 | 5 | -29 | · | ·
CC1(C)CC(=O)c2cc(C(=O)Nn3cnnc3)c(=O)n(-c3ccccc3)c2C1 | 12 | -2 | -6 | 14 | · | ·
COc1ccc(C2C(C(=O)c3ccc(C)o3)=C(O)C(=O)N2Cc2cccnc2)cc1 (configuration not stated) | 14 | -2 | 15* | 5 | 182* | 4
Cn1cccc1C(=O)NC(=O)COC(=O)CNS(=O)(=O)c1ccc(Br)cc1 | 8 | -2 | 17* | -49 | 17 | 13
COc1ccccc1NC(=O)CCN1CCN(Cc2ccccc2)CC1 | -6 | 1 | 21* | -54 | 2 | 4
SMILES | OPRM1-OPRD1 inv | MOR-DOR ag-1 | HTR5A ag ctr | HTR5A inv ctr | MOR-DOR ag-2 | HTR5A ag conf
O=c1[nH]cnc(O)c1C(c1ccc2c(c1)OCO2)c1c(O)nc[nH]c1=O | 8 | -2 | 17* | -3 | 0 | 2
Cc1ccc(SCCC(=O)Nc2ccccc2C(=O)NC(C)C)cc1 | 5 | -1 | 17* | -42 | 3 | -2
COc1ccc(C(=O)CC(=O)C(=O)NCCc2cccc(C)c2)cc1 | -9 | 2 | 16* | -42 | 0 | 5
O=S(=O)(NCc1ccc2c(c1)OCO2)c1ccc(F)c(F)c1 | 6 | -1 | 15* | -19 | 1 | 2
CCNC(=S)NNc1nncc2ccccc12 | 12 | -3 | 16* | -41 | 36* | -3
O=C(O)C1CCCCC1C(=O)NCCc1c[nH]c2ccccc12 (configuration not stated) | 8 | -2 | 45* | -213 | 3 | 7
CC(C)(C)C1CCC(=NNC(=O)c2cc3c(s2)CCCC3)CC1 (configuration not stated) | -10 | 2 | 2 | -2 | · | ·
O=C(CSc1n[nH]c(-c2ccco2)n1)Nc1sc2c(c1C(=O)Nc1ccccc1)CCCC2 | -6 | 1 | 18* | -30 | 3 | 4
Cn1cc(C(=O)NCC2COc3ccccc3O2)c(=O)c2cc(S(=O)(=O)N3CCCCC3)ccc21 (configuration not stated) | -6 | 1 | 49* | -113 | 3 | 10
O=C(Nc1ccc(C(=O)N2CCCC2)cc1)c1ccccc1[N+](=O)[O-] | -2 | 0 | 18* | 26 | 0 | 5
COc1ccc(CC(C)N2CCN(c3cccc(C(F)(F)F)c3)CC2)cc1OC (configuration not stated) | -27 | 5 | 33* | -106 | 11 | 29*
O=c1[nH]c2ccccc2cc1-c1nnn(-c2ccc(Cl)c(Cl)c2)n1 | 21 | -4 | 18* | -61 | 2 | -3
COc1ccc2c(c1)Cc1sc(NC(C)=O)nc1-2 | 12 | -2 | 15* | -36 | 1 | 6
C[C@H](CO)N1C[C@H](C)[C@@H](CN(C)S(C)(=O)=O)Oc2ccc(NS(=O)(=O)c3cn(C)cn3)cc2C1=O | 7 | -1 | 5 | -17 | · | ·
CCOc1ccccc1N1CCN(C(=O)NC2CCCCC2)CC1 | 19 | -3 | 0 | -14 | · | ·
CCN1CCC(O)(/C=C/c2ccc(C(C)C)cc2)C(C(=O)/C=C/c2ccc(C(C)C)cc2)C1 (configuration not stated) | -16 | 3 | 18* | -71 | 51* | 27*
CC(C)N(C(=O)[C@H]1C[C@H](CC(=O)NCCCN(C)C)C(=O)N2CCc3c([nH]c4cc(CCC(=O)N(C)C)ccc34)[C@]12C)C(C)C | 18 | -4 | 2 | -8 | · | ·
O=C(CSc1nc(O)c(C2CCCCC2)c(=O)[nH]1)Nc1ccc(F)cc1 | 12 | -2 | -1 | 8 | · | ·
NC(=O)c1ccc(N=C2C(=O)Nc3ccc([N+](=O)[O-])cc32)cc1 | -1 | 0 | 5 | -14 | · | ·
Cc1c(C(=O)c2no[n+]([O-])c2C(=O)c2cnn(C)c2C)cnn1C | -6 | 1 | 26* | -22 | 11 | 15
CCc1cccc(C)c1NC(=S)NCc1ccccc1 | -9 | 1 | 11 | -18 | · | ·
COc1ccc(NC(=O)COc2cccc3c2OC(C)(C)C3)cc1OC | 1 | 0 | 26* | -67 | 1 | 29*
O=C(c1ccc(Cl)c(S(=O)(=O)N2CCCCCC2)c1)N1CCN(c2ccccn2)CC1 | -12 | 2 | 25* | -90 | 1 | 31*
FC(F)(F)c1cnc(N2CCCN(C(=S)Nc3ccccc3)CC2)c(Cl)c1 | -34 | 7 | 17* | -44 | -2 | 0
Cc1ccccc1N(C(=O)c1snc(C(N)=O)c1N)C(C(=O)NC1CCCC1)c1ccco1 (configuration not stated) | 21 | -4 | 2 | -6 | · | ·

Bioassay records as filed in PubChem BioAssay.
